As a reminder, the AC50 is the concentration at which the activity in the assay is half-maximal.

Among the data in PubChem BioAssay (EPA / NIEHS) are outcome and AC50 values, retold here.

SMILES strings stand for the structures. Active and inactive are the calls of the source. The calls were made as follows: active = hit-call score of the fitted dose curve at least 0.9, where 1 is the maximum; inactive = score below 0.9.

The nature of the first assay: CCTE_Shafer_MEA_dev_mutual_information_norm: CCTE's Neural Network Formation Assay for Mutual Information Normalization, Shafer Lab (AID 2284091).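 As to AC50: mutual information between electrodes summarised as area under curve across four recording days; potency is for a decrease in mutual information relative to DMSO.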 A digest of the protocol: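 Exposure of primary rat cortical neurons began at plating and ran to DIV 12, with full media and treatment renewal after DIV 5 and 9 recordings. Mutual information AUC (DIV 5–12) was analysed for loss versus DMSO.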
On to `Clc1ccccc1C(c1ccccc1)(c1ccccc1)n1ccnc1`, for which the result was inactive.

For the compound `c1ccc2ccccc2c1`, the call was inactive.

For the compound `Oc1ccccc1`, the outcome was inactive.

As to `O=C1O[C@H]([C@@H](O)CO)C(O)=C1O`, the compound was called inactive.

For `CC(C)(c1cc(Br)c(O)c(Br)c1)c1cc(Br)c(O)c(Br)c1`, the call was inactive.

Regarding `CC/C(=C(/CC)c1ccc(O)cc1)c1ccc(O)cc1`, the AC50 is 0.864 µM (active).

Consider `CN1C(=O)CC[C@H]1c1cccnc1`, for which the compound was called inactive.

Another assay in a line: CCTE_Shafer_MEA_dev_correlation_coefficient_mean: CCTE's Neural Network Formation Assay for Mean Correlation Coefficient, Shafer Lab (AID 2284093).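 As to AC50: well mean pairwise spike train correlation integrated as AUC over recording days 5 to 12; potency fitted for loss of correlation relative to DMSO vehicle wells.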 A digest of the protocol: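 Spontaneous activity recorded on days 5, 7, 9 and 12 post-plating; pairwise spike correlations are averaged across active electrodes and collapsed to an area-under-curve. Rat cortical cultures are dosed from plating through 12 days, with compound renewed at media changes.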
For the compound `Clc1ccccc1C(c1ccccc1)(c1ccccc1)n1ccnc1`, the result was inactive.

Take `c1ccc2ccccc2c1`: the call was inactive.

In the case of `Oc1ccccc1`, the outcome was inactive.

Take `O=C1O[C@H]([C@@H](O)CO)C(O)=C1O`: the compound was called inactive.

For the compound `CC(C)(c1cc(Br)c(O)c(Br)c1)c1cc(Br)c(O)c(Br)c1`, the compound was classed as inactive.

Regarding `CC/C(=C(/CC)c1ccc(O)cc1)c1ccc(O)cc1`, the AC50 was 5.98 µM (active).

On to `CN1C(=O)CC[C@H]1c1cccnc1`, for which the outcome was inactive.
